# An excerpt weighted towards active compounds, which were near 5.7% of everything screened.
# D3 ag – qHTS of D3 Dopamine Receptor Agonist: qHTS. D(3) dopamine receptor (Homo sapiens), P35462. D3R DiscoveRx beta-arrestin cells, luminescence, 90 min. max activation, %. actives 0.58% (n = 410,000). AID 652048, 2013; in the data active means max activation above about 30%; further: 0% is about no effect
#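 Agonist mode: compounds and dopamine controls were applied to plated cells for 90 min at 37 degrees C after an overnight attachment at 1500 cells/well. Luminescent read-out followed 30 - 60 minutes at room temperature with DiscoveRx detection reagent.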
# ClpP mod – qHTS Assay for Activators of ClpP; purified B. subtilis ClpP, FRET peptide cleavage, 20 min; Potency, µM (doses to about 57.5 µM), inactives show at the top dose activity change, negative = active; actives 1.9% (n = 340,000); active means well fitted falling curve with a large enough effect; inconclusive means small, poorly fitted or top-dose-only effect; inactive means no such curve, though single readings can be large or run the other way; further: potency means the concentration at half of the fitted maximal effect; the source files actives as falling curves though it sought activators and does not explain the sign; nearly all actives have a fitted effect of over 65% in size
#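 Buffer: 100 mM Tris/HCl pH8, 100 mM KCl, 0.05% low protease BSA, 2.5% glycerol, 0.01% Tween-20. ClpP 10 microg/mL final; 20 min RT; delta FRET normalized to ADEP and DMSO controls.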
# DRD3 antagonist – qHTS of D3 Dopamine Receptor Antagonist: qHTS; actives 2.5% (n = 360,000); D3R cells, DiscoveRx beta-arrestin luminescence, antagonist mode; stronger effect = lower value; max response, negative = inhibition, %; in the data active means max response below about -50%; inconclusive means no clear call, values can overlap the other calls; further: on the % scale 0 is the no-effect control and ±100 the full control effect
#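 Cells plated overnight at 1500 cells/well, then exposed to library compounds with dopamine controls for 90 minutes at 37 degrees C. DiscoveRx reagent added for 30–60 minutes at room temperature; luminescence read, quantitative HTS format.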
# HEK293 tox – qHTS of GLP-1 Receptor Inverse Agonists: Cytotox Screen; HEK293 cAMP-luciferase reporter cells, luminescence, 24 h; Potency, µM (top dose mostly 38.3 µM), inactives show at the highest dose activity change, negative = inhibition, most hits filed as inhibitors; actives 0.13% (n = 410,000); AID 624418, 2012;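 further: loss of luciferase light is scored as toxicity; potency means the concentration at half of the fitted maximal effect; on the % scale 0 is the no-effect control and ±100 the full control effect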
#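 1536-well qHTS counterscreen of the MLSMR; 200 cells/uL, 12 h pre-incubation, 23 nL cpd, 24 h at 37 deg C 5% CO2, luciferase detection reagent, 12 min RT, luminescence. Inhibition = undesired.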
# GLP1R ag – qHTS of GLP-1 Receptor Agonists; Glucagon-like peptide 1 receptor (Homo sapiens), P43220; HEK293 GLP-1R CRE-luciferase, luminescence, 4-6 h; cells express a hypersensitive GLP-1R form; Potency, µM (top dose mostly 45.6 µM), for inactives: at the highest dose activation, most hits filed as activators; actives 0.007% (n = 380,000); AID 624172, 2012; further: potency means the concentration at half of the fitted maximal effect; % of control where 0% means no effect
# GLP-1R inv ag – qHTS of GLP-1 Receptor Inverse Agonists (Inhibition Mode). HEK293 GLP-1R CRE-luciferase, luminescence, 24 h; GLP-1R form is constitutively active. Potency, µM (top dose mostly 38.3 µM), inactives show at the top dose activity change, negative = inhibition, hits mostly inhibitors. Glucagon-like peptide 1 receptor (Homo sapiens), P43220. actives 1.6% (n = 410,000); further: potency means the concentration at half of the fitted maximal effect; on the % scale 0 is the no-effect control and ±100 the full control effect; nearly all actives have a fitted effect of over 55% in size
#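 Stable HEK293 clone (constitutively active GLP-1R + cAMP-response luciferase); 200 cells/uL plated, 12 h pre-culture, compound 24 hr, 37 deg C/5% CO2; detection reagent 12 min RT; luminescence.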
# Active calls of the source: *; ? = inconclusive; · = not tested or not shown; [ ] = another dose, or the depositor's remark. Unless noted, the call rests on the fitted dose curve; in most records, active means well fitted curve in the direction sought with a large enough effect; inconclusive means small, poorly fitted or top-dose-only effect, or another doubt; inactive means no such curve, though single readings can be large; an effect the other way counts as inactive or inconclusive.
SMILES,D3 ag,ClpP mod,DRD3 antagonist,HEK293 tox,GLP1R ag,GLP-1R inv ag
Cc1cn2c(=O)c(S(=O)(=O)NCc3ccccc3Cl)c(C)nc2s1,2,16µM*,·,-1%,·,30%
O=C(COC(=O)C1(c2ccccc2F)CCCC1)NCc1cccs1,-8,·,-23,3%,8%,?
COc1ccc2c(c1)OC[C@H]1[C@H]2N2C(=O)CN(Cc3ccc(Cl)cc3)C(=O)[C@@]2(C)[C@H]1c1ccccc1,-9,2%,-14,12%,-1%,11µM*
CC(=O)N=c1sc2nc3ccccc3nc2n1N(C(C)=O)C(C)=O,-7,28µM*,-11,5%,0%,-3%
CCCCCSc1nncc(=O)[nH]1,-5,-2%,24,5%,9%,0%
Cc1ccc(C)c(CN2C(=O)c3ccccc3S(=O)(=O)c3ccc(C(=O)N4CCc5ccccc54)cc32)c1,4,-1%,·,16%,·,6%
CCc1cccc(CC)c1NC(=O)CN(C)S(=O)(=O)c1ccc2c(c1)n(C)c(=O)c(=O)n2C,0,4%,·,7%,·,7%
COc1cc(-c2cc(C(=O)Nc3ccccc3N3CCOCC3)c3ccccc3n2)cc(OC)c1OC,5,·,21,8%[7.66 µM],11%,32%[7.66 µM]
CC(C)C1N=C2c3ccccc3N=C(SCC(=O)NCc3ccccc3Cl)N2C1=O (stereo unspecified),-10,4%,·,12%,·,19%
CC1c2ccccc2SC(CCCN(C)C)c2ccccc21 (stereo unspecified),-7,1%,?,-29%,19%,11µM*
O=C(NCCc1ccccc1)C1CCCN(c2nc3ccccc3s2)C1 (stereo unspecified),3,·,11,-7%,8%,10µM*
Cc1cc(Br)cn2c(Cc3ccsc3)c(-c3ccco3)nc12,-15,-2%,-56*,-18%,-3%,?
COc1ccc(/C=C/C(=O)Nc2ccccc2C(=O)O)cc1,-1,·,4,8%,-1%,?
OC(COc1ccc2c(c1)OCO2)CN1CCc2ccccc2C1 (stereo unspecified),-35,-8%,-78*,2%,-4%,-22%
CC(=O)Oc1ccc2c(C)cc(=O)oc2c1,6,546%,62,81%,0%,21%
COc1ccc(Oc2cc(F)nc(N)n2)cc1,1,-2%,-29,7%,-9%,1%
CCC(C)n1c(=N)c(C(=O)NCc2ccccc2)cc2c(=O)n3cc(C)ccc3nc21 (stereo unspecified),-12,4%,·,77%,-1%,20%
CCCN1C(=O)C2(c3ccccc31)c1c(oc3ccccc3c1=O)C(=O)N2CCO (stereo unspecified),-3,-3%,·,-4%,·,-6%
CN(C)CCNC(=O)Nc1ccc(Cl)c(Cl)c1,-15,0%,-28,-10%,-14%,11µM*
Cc1cc(=O)oc2cc(OC(C)C(=O)NC3CCCC3)ccc12 (stereo unspecified),-5,·,1,-1%,10%,5%
O=C(CCCCCNC(=O)N1CCn2c1nc1ccccc12)N[C@@H](Cc1ccccc1)C(=O)O,30*,2%,-17,1%,-2%,9%
CN(c1cccc(F)c1)c1cc2c(c3c1ccn3C)C1CCC2C1 (stereo unspecified),-9,8.9µM*,-11,19%,6%,-1%
CC(C)C[C@H]1CNC(=S)N1CC1CCN(CCCC2CCCC2)CC1,-44,2%,-63*,0%,-1%,?
N#CC1=C(N)Oc2c(ccc3cccnc23)C1c1cccnc1 (stereo unspecified),-7,25µM*,-10,1%,2%,-15%
O=[N+]([O-])c1ccc(O)c(/C=N\N=C2c3ccccc3-c3ccccc32)c1,-19,?,-78*,-11%,-23%,-18%
SMILES,D3 ag,ClpP mod,DRD3 antagonist,HEK293 tox,GLP1R ag,GLP-1R inv ag
CCc1ccc(C(c2ccccc2)c2c(C)[nH]c3ccccc23)s1 (stereo unspecified),-3,-8%,·,-10%,-8%,?
Cc1ccc(NC(=O)C(C)Sc2nc3c(c(=O)[nH]2)CCCC3)cc1Cl (stereo unspecified),-1,1%,·,-1%,·,9%
COc1cc(-c2nnc(COC(=O)c3nn(CC(C)C)c(=O)c4ccccc34)o2)cc(OC)c1OC,56*,25%,43,3%,19%,18%
Cc1cccc(OCC(O)CN2CCc3ccccc3C2)c1 (stereo unspecified),-1,3%,-104*,9%,-6%,5%
O=[N+]([O-])c1cc(S(=O)(=O)N2CCCC2)ccc1N/N=C1/CCCc2ccccc21,2,16µM*,2,-10%,-5%,11%
COc1cccc(NC(=S)N/N=C2\CC(C)(C)Oc3ccc(O)cc32)c1,-1,?,-10,?,3%,7.1µM*
O=C(CN(Cc1ccccc1)S(=O)(=O)c1ccc(Br)cc1)NCC1CCCO1 (stereo unspecified),8,25µM*,-3,21%,9%,-11%
Cc1c(C=O)c2ccccc2n1CCOc1ccccc1F,2,1%,33,5%,13%,?
CCOc1ccc(C(=O)Nc2ccc(S(=O)(=O)N3CCCCC3c3cccnc3)cc2)cc1 (stereo unspecified),-5,?,·,-25%,·,?
COc1ccc(-c2nc(C)c(CCNC(=O)c3cccc(C)c3)s2)cc1OC,8,3%,·,-6%,?,30%
COc1ccccc1C(=O)Nc1ccc2nc(SCC(=O)N(C)c3ccccc3)sc2c1,39*,4%,·,6%,·,10%
OC1(c2ccccc2)CCN(Cc2ccccc2)C2CCCCC21 (stereo unspecified),12,1%,-85*,-31%,-27%,?
Cc1ccc2nc(-c3ccc(SCC(=O)Nc4ccc5c(c4)OCCO5)nc3)[nH]c2c1,-4,304%,-3,-5%,1%,12%
